# Measurements taken from the supplement of paper PMC6555819.
# Tests used:
# Assay in all cases: PBM binding z-score (relative to random genomic background probes); higher = stronger binding; sequences stand for … in GC…GCGATTGACAGCGTAGAATGAAGG
# [1] = system: PPARg:RXRa DBDmut IVT, anti-RXR (DBD mutation: RXRa K156A/R161A, NR concentration 270 nM, RXRa partner concentration 90 nM)
# Method in brief: (§1)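 Each nuclear receptor dimer, without ligand, was incubated for 1 h on custom Agilent 4×180K protein-binding microarrays. Binding was detected with antibodies against each partner (one per run), and scanned fluorescence was regression-normalized. The binding z-scores are referenced to random human genomic background probes.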
# [2] = system: PPARg:RXRa IVT, anti-PPARg (NR concentration 270 nM, RXRa partner concentration 90 nM)
# Method in brief: as §1
# [3] = system: PPARg DBDmut:RXRa IVT, anti-PPARg (DBD mutation: PPARg1 K132A/R137A, NR concentration 270 nM, RXRa partner concentration 90 nM)
# Method in brief: as §1
# [4] = system: PPARg DBDmut IVT, anti-PPARg (DBD mutation: PPARg1 K132A/R137A, NR concentration 270 nM)
# Method in brief: as §1
# [5] = system: PPARg homodimer (NR concentration 180 nM)
# Method in brief: as §1
# [6] = system: PXR:RXRa (NR concentration 270 nM, RXRa partner concentration 90 nM)
# Method in brief: as §1
# [7] = system: PXR homodimer (NR concentration 270 nM)
# Method in brief: as §1
# [8] = system: RARa:RXR (NR concentration 270 nM, RXRa partner concentration 90 nM)
# Method in brief: as §1
# [9] = system: RARa homodimer (NR concentration 270 nM)
# Method in brief: as §1
# [10] = system: RARb:RXRa (NR concentration 270 nM, RXRa partner concentration 90 nM)
# Method in brief: as §1
Sequence,PBM binding z-score [1],PBM binding z-score [2],PBM binding z-score [3],PBM binding z-score [4],PBM binding z-score [5],PBM binding z-score [6],PBM binding z-score [7],PBM binding z-score [8],PBM binding z-score [9],PBM binding z-score [10]
AGAACAAGGGCACGCTGAGTTGATAGCAGAGTAG,3.07,2.72,0.166,0.443,0.00636,0.845,0.17,0.366,-0.312,2.51
CGTCAAAGTTCATCTAAGGTAACGTAAAGCACGC,0.47,1.89,0.673,1.11,3.01,5.51,5.77,3.97,1.85,4.78
ATCTCGAGGTAACAAGTTCAGTGAAAGAGAGGAC,0.257,1.41,0.523,1.06,0.56,1.74,1.63,1.3,0.416,1.73
AGTCAAAGTTCATGTAGGTAACGTAAGATATGCT,0.795,4,1.62,2.1,3.26,5.3,5.21,3.76,0.859,4.81
AGTCAAAGTTCACTTGGTAACGTAAGATTCAGCT,0.263,2.42,1.28,0.299,1.76,4.17,2.53,2.62,0.876,4.58
TCTTGTAGATCAAGAAGGTTAAGAAAGCCTGAGT,1.65,0.53,-0.357,0.523,0.323,0.858,0.332,0.941,0.353,0.732
CGTCCAAGGTCATCGGAGGTCAGTGAAGACAGAT,3.14,4.14,0.99,1.08,6.99,7.33,7.36,6.63,3.02,5.5
GCGACTGGGGCATCAGCAGGTTACCATCACTTAA,4.02,3.08,-0.268,-0.441,0.406,-0.239,-0.641,0.272,-0.548,0.891
TCCTGTAGATCAGCAGGTTAAGAAAGCTGGCCAA,1.6,-0.214,-0.0572,-0.0553,-0.125,0.286,-0.41,0.585,-0.442,0.219
ATCTCGAGGTAAAAGTTCAGTGAATCCCGAGGAT,-0.0537,2.11,0.38,0.58,0.813,2.53,0.878,2.6,-0.00487,2.54
GGAACGAGGGCAAAGTCGATAGCATCTGTCGACG,3.57,3.11,0.306,0.0307,-0.309,0.155,-0.0717,0.0883,-0.247,1.87
CCTACTCGGCCATTCAGAGGTCATTGATCATATG,2.23,1.88,0.471,0.672,2.68,4.91,3.38,4.55,1.67,3.27
CCGAGTAGGTTGTGGGGCATTCAGGCAACGGTGA,1.04,1.29,-1.06,-0.659,0.736,-0.334,0.115,-0.303,0.109,0.0437
ATCGAAAGGTCGAAGGTGGGTATACCCACCCGAA,-0.494,1.52,0.29,0.264,1.05,2.11,-0.101,3.05,-0.341,3.51
CCACGGAGGACAACAGGAGGTCAGAGCTGCCAGA,-0.448,0.453,-0.512,-0.952,1.79,2.21,0.52,2.53,1.2,2.99
CTGACTGGGGCAAGGTTACCATAACGCACAGCCA,4.8,5.05,0.266,0.0884,0.436,0.519,0.00598,0.987,0.104,1.86
TTACCAAGGTGAAAGGTCGTTGTTGCACGCCTTG,2.71,4.85,-0.135,0.857,1.39,3.78,0.253,5.2,-0.175,3.09
GCTATTAGTTGAAAGGGAAACCGAATGATTCTCG,0.303,0.0307,0.646,0.468,0.766,-0.0354,0.0349,0.204,1.17,-0.128
TCATATAGGTAAAGGTTAAAGTCGAACGATATGA,3.98,4.07,1.37,1.86,1.53,2.1,0.481,3.21,1.26,2.67
CCTTACGGGTCACTCCAGGTTATAGAATCGGAGT,2.67,3.47,1.31,0.0238,1.95,5.29,0.455,4.11,0.74,3.68
GATACAGGGTCAGCTAGAGGCCAGAGCATGGAAA,1.04,2.15,0.0195,-0.294,1.76,2.88,-0.095,4.33,-0.0795,4.16
TCTTGTAGATCACTAGAGGTTAAGAAAGTGCGCT,1.81,1.16,1.46,0.897,0.0426,3.04,0.56,1.74,0.205,1.03
ATACCAAGGTGATCATGAGGTCGTTGATACTAAC,0.474,1.5,0.599,0.991,0.68,3.42,1.96,2.22,0.136,1.49
TCATATAGGTAAATGCTAGGTGAAAGGCCGATCT,3.92,2.61,1.09,0.912,1.13,0.776,0.428,1.1,1.3,0.655
CAAACTAGGACACGAAAGGTCAAAGTCGAATGAC,6.64,6.94,2.48,3.31,4.51,5.64,1.78,6.19,3.15,4.52
